This assay deals with Plasmodium falciparum NF54/iGP1_RE9H ulg8 stage V gametocytes. The assay can be described thus: gametocyte viability (luciferase signal relative to DMSO control) (% of DMSO control); higher = less gametocytocidal activity, active = 50 or less. The following applies: exposure time: 72 h. The method in brief:
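Stage V gametocytes of the NF54/iGP1_RE9Hulg8 line (day 12; ~2.5% gametocytemia, 3% hematocrit), in medium containing 0.5% Albumax II, were dispensed into 96-well plates with compounds spotted in nanolitre volumes from 10 mM DMSO stocks, for final concentrations of 10 µM or 1 µM in a single well each. After 72 h at 37 °C, 90 µl from each well was combined with 10 µl D-luciferin (30 mg/ml), and luminescence was measured on an IVIS Lumina II. Viability was expressed against the mean of the DMSO vehicle wells on the same plate.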

Structures can show the parent of a compound that is named as a salt. About 40 (3%) of roughly 1,300 compounds showed activity. The entries come from a sample that favours actives as a whole.

On to `CCN1CCN(C(=O)N[C@@H](C(=O)N[C@@H]2C(=O)N3C(C(=O)O)=C(CSc4nnnn4C)CS[C@H]23)c2ccc(O)cc2)C(=O)C1=O` [Cefoperazone dihydrate], for which the gametocyte viability reads like this: (concentration: 1 µM) 79.3 (inactive); (concentration: 10 µM) 83.8 (inactive).
As to `CC(C)NC(=N)NC(=N)Nc1ccc(Cl)cc1` [Proguanil hydrochloride], the gametocyte viability reads like this: (concentration: 1 µM) 100 (inactive); (concentration: 10 µM) 106 (inactive).
On to `CCc1ccc(CCOc2ccc(CC3SC(=O)NC3=O)cc2)nc1` (stereo not drawn) [Pioglitazone], for which the gametocyte viability (concentration: 1 µM) was 86 (inactive) and the gametocyte viability (concentration: 10 µM) is 88.2 (inactive).
The matching figures for `C#C[C@]1(O)CC[C@H]2[C@@H]3CCC4=CCCC[C@@H]4[C@H]3CC[C@@]21C` [Lynestrenol]: 86 (inactive) and 89.2 (inactive).
Regarding `CN(Cc1cnc2nc(N)nc(N)c2n1)c1ccc(C(=O)N[C@@H](CCC(=O)O)C(=O)O)cc1` [Methotrexate], the gametocyte viability was 91.4 (inactive) (concentration: 1 µM) and 87.9 (inactive) (concentration: 10 µM).
For the compound `CN(Cc1cnc2nc(N)nc(N)c2n1)c1ccc(C(=O)N[C@@H](CCC(=O)O)C(=O)O)cc1` (racemic) [Amethopterin (R,S)], the gametocyte viability runs as follows: (concentration: 1 µM) 80.3 (inactive); (concentration: 10 µM) 83.6 (inactive).
The matching figures for `O=C1c2c(O)ccc(O)c2C(=O)c2c(NCCNCCO)ccc(NCCNCCO)c21` [Mitoxantrone dihydrochloride]: 86.2 (inactive) and 12.9 (active).
The matching figures for `CCCCCNC(=N)N/N=C/c1c[nH]c2ccc(OC)cc12` [Tegaserod maleate]: 88.4 (inactive) and 6.12 (active).
For the compound `CCC(C)(C)C(=O)O[C@H]1C[C@@H](C)C=C2C=C[C@H](C)[C@H](CC[C@@H]3C[C@@H](O)CC(=O)O3)[C@H]21` [Simvastatin], the gametocyte viability (concentration: 1 µM) is 80.4 (inactive) and the gametocyte viability (concentration: 10 µM) is 85.5 (inactive).
The matching figures for `N=C(N=C(N)N)N1CCOCC1` [Moroxidine hydrochloride]: 83.9 (inactive) and 87.9 (inactive).
On to `CN1CCCCC1CCN1c2ccccc2Sc2ccc([S+](C)[O-])cc21` (configuration not stated) [Mesoridazine besylate], for which the gametocyte viability is, setting by setting: (concentration: 1 µM) 88.9 (inactive); (concentration: 10 µM) 88.7 (inactive).
The matching figures for `Cc1cc(NC(=O)C2=C(O)c3ccccc3S(=O)(=O)N2C)no1` [Isoxicam]: 82.8 (inactive) and 81.8 (inactive).
On to `CN1CCN(CCCN2c3ccccc3Sc3ccc(Cl)cc32)CC1` [Prochlorperazine dimaleate], for which the gametocyte viability (concentration: 1 µM) is 81.3 (inactive) and the gametocyte viability (concentration: 10 µM) was 78.9 (inactive).
With `Cc1cc(-n2c(=O)[nH]c(=O)n(C)c2=O)ccc1Oc1ccc(SC(F)(F)F)cc1` [Toltrazuril], the gametocyte viability by setting is: (concentration: 1 µM) 86.4 (inactive); (concentration: 10 µM) 84.2 (inactive).
On to `C[C@@H](O[C@H]1OCCN(Cc2n[nH]c(=O)[nH]2)[C@H]1c1ccc(F)cc1)c1cc(C(F)(F)F)cc(C(F)(F)F)c1` [Aprepitant], for which the gametocyte viability (concentration: 1 µM) was 87.7 (inactive) and the gametocyte viability (concentration: 10 µM) is 75.4 (inactive).
The matching figures for `CC(C)c1nc(CN(C)C(=O)N[C@H](C(=O)N[C@@H](Cc2ccccc2)C[C@H](O)[C@H](Cc2ccccc2)NC(=O)OCc2cncs2)C(C)C)cs1` [Ritonavir]: 66.4 (inactive) and 36.5 (active).
The matching figures for `COc1cc(NC(C)CCCN)c2ncccc2c1` (stereo not drawn) [Primaquine diphosphate]: 83.1 (inactive) and 35.1 (active).
The matching figures for `CCCCCCC[N+](CC)(CC)CCCCc1ccc(Cl)cc1` [Clofilium tosylate]: 97.3 (inactive) and 47.8 (active).
Turning to `CCN(CC)CCCC(C)Nc1ccnc2cc(Cl)ccc12` (stereo not drawn) [Chloroquine diphosphate], the gametocyte viability is, setting by setting: (concentration: 1 µM) 82.8 (inactive); (concentration: 10 µM) 86.8 (inactive).
In the case of `OC(Cn1cncn1)(Cn1cncn1)c1ccc(F)cc1F` [Fluconazole], the gametocyte viability was 83.4 (inactive) (concentration: 1 µM) and 86.9 (inactive) (concentration: 10 µM).
Turning to `CC1c2cccc(O)c2C(O)=C2C(=O)C3(O)C(O)=C(C(N)=O)C(=O)C(N(C)C)C3C(O)C21` (configuration not stated) [Doxycycline hydrochloride], the gametocyte viability was 94.5 (inactive) (concentration: 1 µM) and 92.2 (inactive) (concentration: 10 µM).
As for `Cc1scc2c1N(C(=O)CN1CCN(C)CC1)c1ccccc1NC2=O` [Telenzepine dihydrochloride], the gametocyte viability by setting is: (concentration: 1 µM) 97.8 (inactive); (concentration: 10 µM) 96.3 (inactive).
As to `N#CC(c1ccc(Cl)cc1)c1c(Cl)cc(-n2ncc(=O)[nH]c2=O)cc1Cl` (configuration not stated) [Diclazuril], the gametocyte viability is, setting by setting: (concentration: 1 µM) 92.9 (inactive); (concentration: 10 µM) 91.4 (inactive).
The matching figures for `CCCc1nn(C)c2c(=O)[nH]c(-c3cc(S(=O)(=O)N4CCN(C)CC4)ccc3OCC)nc12` [Sildenafil]: 90.3 (inactive) and 70.6 (inactive).
On to `C=CC1=C(C(=O)O)N2C(=O)[C@@H](NC(=O)/C(=N\O)c3csc(N)n3)[C@H]2SC1` [Cefdinir], for which the gametocyte viability runs as follows: (concentration: 1 µM) 80.8 (inactive); (concentration: 10 µM) 83.8 (inactive).
In the case of `CC(C)(S)[C@@H](N)C(=O)O` [Penicillamine], the gametocyte viability reads like this: (concentration: 1 µM) 92.4 (inactive); (concentration: 10 µM) 93.1 (inactive).
The matching figures for `CN1CCN(C(c2ccccc2)c2ccc(Cl)cc2)CC1` (configuration not stated) [Chlorcyclizine hydrochloride]: 96.9 (inactive) and 91.7 (inactive).
Turning to `CCN[C@H]1C[C@H](C)S(=O)(=O)c2sc(S(N)(=O)=O)cc21` [Dorzolamide hydrochloride], the gametocyte viability runs as follows: (concentration: 1 µM) 80.2 (inactive); (concentration: 10 µM) 87.2 (inactive).
As for `C=C1C[C@H]2[C@@H]3C=C(C)C4=CC(=O)CC[C@]4(C)[C@H]3CC[C@]2(C)[C@@]1(OC(C)=O)C(C)=O` [Melengestrol acetate], the gametocyte viability runs as follows: (concentration: 1 µM) 85.4 (inactive); (concentration: 10 µM) 87.2 (inactive).
The matching figures for `CC(=O)c1ccc2c(c1)N(CCCN1CCC(CCO)CC1)c1ccccc1S2` [Piperacetazine]: 79.4 (inactive) and 80.8 (inactive).
The matching figures for `COCCc1ccc(OCC(O)CNC(C)C)cc1` (racemic) [Metoprolol-(+,-) (+)-tartrate salt]: 94 (inactive) and 94 (inactive).
The matching figures for `CCCCCCNC(=O)n1cc(F)c(=O)[nH]c1=O` [Carmofur]: 80.2 (inactive) and 76.4 (inactive).
For `Cc1cccn2c(=O)c(-c3nnn[nH]3)cnc12` [Pemirolast potassium], the gametocyte viability was 80.6 (inactive) (concentration: 1 µM) and 84.7 (inactive) (concentration: 10 µM).
In the case of `CN(C)CCOC(C)(c1ccccc1)c1ccccn1` (configuration not stated) [Doxylamine succinate], the gametocyte viability (concentration: 1 µM) was 87.8 (inactive) and the gametocyte viability (concentration: 10 µM) was 87.7 (inactive).
The matching figures for `CC1(O)CCOC(=O)C1` (configuration not stated) [Mevalonic-D, L acid lactone]: 86.7 (inactive) and 93.8 (inactive).
The matching figures for `CN(C)CCOC1=Cc2ccccc2Sc2ccc(Cl)cc21` [Zotepine]: 91.1 (inactive) and 86 (inactive).
For the compound `CC1=C(CC(=O)O)c2cc(F)ccc2/C1=C\c1ccc([S+](C)[O-])cc1` (stereo not drawn) [Sulindac], the gametocyte viability (concentration: 1 µM) was 88.6 (inactive) and the gametocyte viability (concentration: 10 µM) is 82.7 (inactive).
The matching figures for `CN1CCc2c(c3ccccc3n2Cc2ccccc2)C1` [Mebhydroline 1,5-naphtalenedisulfonate]: 88.8 (inactive) and 83.3 (inactive).
On to `CN1CCN(CCCN2c3ccccc3Sc3ccc(C(F)(F)F)cc32)CC1` [Trifluoperazine dihydrochloride], for which the gametocyte viability (concentration: 1 µM) was 82.8 (inactive) and the gametocyte viability (concentration: 10 µM) is 46.8 (active).
The matching figures for `O=c1[nH]c(=O)n(C2CCCO2)cc1F` (configuration not stated) [Tegafur]: 82.6 (inactive) and 82.6 (inactive).
As to `CCCOc1ccc(C(=O)OCCN(CC)CC)cc1N` [Proparacaine hydrochloride], the gametocyte viability is 98.5 (inactive) (concentration: 1 µM) and 105 (inactive) (concentration: 10 µM).
The matching figures for `O=C(O)[C@H]1/C(=C/CO)O[C@@H]2CC(=O)N21` [Potassium clavulanate]: 91.1 (inactive) and 87.4 (inactive).
The matching figures for `CN1CCCN=C1/C=C/c1cccc(O)c1` [Oxantel pamoate]: 80.4 (inactive) and 87.7 (inactive).
The matching figures for `CC(=O)Oc1cc(C(F)(F)F)ccc1C(=O)O` [Triflusal]: 82.3 (inactive) and 87.1 (inactive).
Take `Cc1c(N(C)C)c(=O)n(-c2ccccc2)n1C` [Amidopyrine]: the gametocyte viability was 99 (inactive) (concentration: 1 µM) and 95.3 (inactive) (concentration: 10 µM).
The matching figures for `COc1ccc(/C=C/C(=O)Nc2ccccc2C(=O)O)cc1OC` [Tranilast]: 68.5 (inactive) and 40.9 (active).
On to `COC1=C(OC)C(=O)C(CCCCCCCCCCO)=C(C)C1=O` [Idebenone], for which the gametocyte viability is 88 (inactive) (concentration: 1 µM) and 86.8 (inactive) (concentration: 10 µM).
Take `CC(C)c1ccc2oc3nc(N)c(C(=O)O)cc3c(=O)c2c1` [Amlexanox]: the gametocyte viability was 80 (inactive) (concentration: 1 µM) and 81.5 (inactive) (concentration: 10 µM).
As to `CC[N+](CC)(CC)CCC(O)(c1ccccc1)C1CCCCC1` (configuration not stated) [Tridihexethyl chloride], the gametocyte viability runs as follows: (concentration: 1 µM) 95.7 (inactive); (concentration: 10 µM) 100 (inactive).
For the compound `CC(=O)OCC(=O)[C@@]12OC3(CCCC3)O[C@@H]1C[C@H]1[C@@H]3CCC4=CC(=O)C=C[C@]4(C)[C@@]3(F)[C@@H](O)C[C@@]12C` [Amcinonide], the gametocyte viability runs as follows: (concentration: 1 µM) 93.1 (inactive); (concentration: 10 µM) 92.1 (inactive).
The matching figures for `COC(=O)C1=C(C)NC(C)=C(C(=O)OC)C1c1ccccc1[N+](=O)[O-]` [Nifedipine]: 91.8 (inactive) and 80.7 (inactive).
Consider `N/C(=N\C(=O)c1nc(Cl)c(N)nc1N)NCc1ccccc1` [Benzamil hydrochloride], for which the gametocyte viability is, setting by setting: (concentration: 1 µM) 88.7 (inactive); (concentration: 10 µM) 81.1 (inactive).
The matching figures for `OCCN1CCN(CC/C=C2/c3ccccc3Sc3ccc(Cl)cc32)CC1` [Zuclopenthixol hydrochloride]: 100 (inactive) and 95.8 (inactive).
Turning to `Nc1nc(CC(=O)Nc2ccc(CCNC[C@H](O)c3ccccc3)cc2)cs1` [Mirabegron], the gametocyte viability (concentration: 1 µM) is 91.9 (inactive) and the gametocyte viability (concentration: 10 µM) is 90.8 (inactive).
The matching figures for `CC(C)(C)NC(=O)[C@@H]1C[C@@H]2CCCC[C@@H]2CN1C[C@@H](O)[C@H](Cc1ccccc1)NC(=O)[C@H](CC(N)=O)NC(=O)c1ccc2ccccc2n1` [Saquinavir mesylate]: 82.4 (inactive) and 78.9 (inactive).
As to `C[C@H]1O[C@H](O[C@H]2[C@H](O)[C@@H](O)[C@@H](O[C@@H]([C@H](O)[C@@H](O)C=O)[C@H](O)CO)O[C@@H]2CO)[C@H](O)[C@@H](O)[C@@H]1N[C@H]1C=C(CO)[C@@H](O)[C@H](O)[C@H]1O` [Acarbose], the gametocyte viability (concentration: 1 µM) was 80.6 (inactive) and the gametocyte viability (concentration: 10 µM) is 83.5 (inactive).

Values taken from the supplement of paper PMC12297408.
